Measured values from PMC7862700, “An all-to-all approach to the identification of sequence-specific readers for epigenetic DNA modifications on cytosine”.

What was measured:
Assay in all cases: DAPPL (digital affinity profiling via proximity ligation, sequencing); 10 mM Tris-HCl pH 7.5, 50 mM NaCl, 1 mM DTT, 4% glycerol, room temperature, 30 min; GST-TFs on glutathione beads, 16-mer random dsDNA library, 0.1% formaldehyde crosslink after washing; high values mean tight binding
FLI1 = biological target: T1, FLI1 (Homo sapiens, UniProt Q01543 1-452); details: protein: recombinant; tags: N-terminal GST; dsDNA, one strand shown
T1 sequence: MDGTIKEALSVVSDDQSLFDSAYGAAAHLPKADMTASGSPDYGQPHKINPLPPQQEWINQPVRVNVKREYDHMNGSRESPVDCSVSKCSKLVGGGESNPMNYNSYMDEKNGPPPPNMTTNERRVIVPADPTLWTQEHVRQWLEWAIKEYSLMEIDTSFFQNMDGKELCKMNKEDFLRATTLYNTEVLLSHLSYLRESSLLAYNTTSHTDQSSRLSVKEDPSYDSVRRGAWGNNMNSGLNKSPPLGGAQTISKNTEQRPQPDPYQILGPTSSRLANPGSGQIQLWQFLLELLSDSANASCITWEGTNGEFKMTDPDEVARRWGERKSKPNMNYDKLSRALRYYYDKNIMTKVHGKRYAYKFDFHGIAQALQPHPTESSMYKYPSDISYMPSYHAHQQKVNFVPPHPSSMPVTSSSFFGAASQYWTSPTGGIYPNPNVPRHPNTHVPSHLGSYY
How it was run: (§1)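 Human transcription factors carrying a GST fusion were produced in yeast, bound to glutathione beads, tagged with DNA barcodes and pooled together with a tag-only sample. Each pool was held with 200 nmole of a random double-stranded 16-mer DNA library in Tris/NaCl/DTT/glycerol buffer for 30 min at room temperature, then washed, crosslinked in 0.1% formaldehyde, proximity-ligated with BsaI/T4 ligase (1 h, 37 °C), PCR-amplified and sequenced on an Illumina NextSeq500. Binding signal is the read frequency of each hexamer for a given factor divided by its frequency in the tag-only sample.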

ELK1 = biological target: T2, ELK1 (Homo sapiens, UniProt P19419 1-428); details: protein: recombinant; tags: N-terminal GST; dsDNA, one strand shown
T2 sequence: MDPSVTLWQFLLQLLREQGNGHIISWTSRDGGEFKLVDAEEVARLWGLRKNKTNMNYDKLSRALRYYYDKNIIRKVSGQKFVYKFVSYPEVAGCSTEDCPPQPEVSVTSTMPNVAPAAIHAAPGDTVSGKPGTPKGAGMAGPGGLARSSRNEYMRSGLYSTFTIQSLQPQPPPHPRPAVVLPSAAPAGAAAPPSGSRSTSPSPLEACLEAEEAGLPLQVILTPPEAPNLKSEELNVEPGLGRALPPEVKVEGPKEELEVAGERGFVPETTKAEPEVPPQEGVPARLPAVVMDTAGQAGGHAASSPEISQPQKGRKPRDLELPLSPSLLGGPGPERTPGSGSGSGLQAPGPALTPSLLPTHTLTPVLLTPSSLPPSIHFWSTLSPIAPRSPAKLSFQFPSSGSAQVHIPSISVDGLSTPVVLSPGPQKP
How it was run: as §1

GABPA = biological target: T3, GABPA (Homo sapiens, UniProt Q06546 1-454); details: protein: recombinant; tags: N-terminal GST; dsDNA, one strand shown
T3 sequence: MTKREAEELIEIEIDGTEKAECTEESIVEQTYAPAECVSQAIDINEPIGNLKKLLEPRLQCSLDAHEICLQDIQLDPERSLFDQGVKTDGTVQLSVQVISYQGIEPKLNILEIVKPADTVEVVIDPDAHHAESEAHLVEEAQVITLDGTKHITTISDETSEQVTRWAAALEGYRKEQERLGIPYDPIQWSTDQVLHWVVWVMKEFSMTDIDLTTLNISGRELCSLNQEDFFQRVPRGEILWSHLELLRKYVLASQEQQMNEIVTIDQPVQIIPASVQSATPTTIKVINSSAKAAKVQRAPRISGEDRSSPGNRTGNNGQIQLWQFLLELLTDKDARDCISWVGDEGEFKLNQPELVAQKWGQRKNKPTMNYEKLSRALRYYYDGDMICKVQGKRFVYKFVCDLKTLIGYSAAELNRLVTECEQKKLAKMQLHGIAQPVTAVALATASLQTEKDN
How it was run: as §1

ERG = biological target: T4, ERG (Homo sapiens, UniProt P11308 1-479); details: protein: recombinant; tags: N-terminal GST; dsDNA, one strand shown
T4 sequence: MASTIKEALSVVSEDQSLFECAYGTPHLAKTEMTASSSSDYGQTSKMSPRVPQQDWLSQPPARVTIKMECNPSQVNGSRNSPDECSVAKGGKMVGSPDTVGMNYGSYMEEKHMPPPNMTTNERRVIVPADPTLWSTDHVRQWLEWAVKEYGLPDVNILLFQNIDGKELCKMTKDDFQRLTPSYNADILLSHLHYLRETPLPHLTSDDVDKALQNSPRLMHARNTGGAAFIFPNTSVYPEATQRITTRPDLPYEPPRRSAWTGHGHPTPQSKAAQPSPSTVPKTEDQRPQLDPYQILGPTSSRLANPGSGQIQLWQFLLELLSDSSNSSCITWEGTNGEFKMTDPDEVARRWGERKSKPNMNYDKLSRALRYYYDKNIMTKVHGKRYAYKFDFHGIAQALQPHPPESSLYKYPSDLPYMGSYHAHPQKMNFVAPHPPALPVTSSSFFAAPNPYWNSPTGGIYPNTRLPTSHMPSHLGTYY
How it was run: as §1

ELF1 = ELF1 (Homo sapiens, UniProt P32519 1-619); details: protein: recombinant; tags: N-terminal GST; dsDNA, one strand shown
How it was run: as §1

EHF = biological target: T5, EHF (Homo sapiens, UniProt Q9NZC4 1-300); details: protein: recombinant; tags: N-terminal GST; dsDNA, one strand shown
T5 sequence: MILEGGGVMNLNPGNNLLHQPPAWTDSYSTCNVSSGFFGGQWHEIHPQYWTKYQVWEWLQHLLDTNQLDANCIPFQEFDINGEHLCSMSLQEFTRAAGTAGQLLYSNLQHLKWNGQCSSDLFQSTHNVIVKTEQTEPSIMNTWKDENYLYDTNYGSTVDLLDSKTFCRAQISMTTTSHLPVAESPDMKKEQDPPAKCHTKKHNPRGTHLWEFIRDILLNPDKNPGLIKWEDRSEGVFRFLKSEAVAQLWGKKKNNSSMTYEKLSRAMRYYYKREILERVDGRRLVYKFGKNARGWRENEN
How it was run: as §1

SPI1 = SPI1 (Homo sapiens, UniProt P17947 1-270); details: protein: recombinant; tags: N-terminal GST; dsDNA, one strand shown
How it was run: as §1

SPIB = SPIB (Homo sapiens, UniProt Q01892 1-262); details: protein: recombinant; tags: N-terminal GST; dsDNA, one strand shown
How it was run: as §1

ELK3 = biological target: T6, ELK3 (Homo sapiens, UniProt P41970 1-407); details: protein: recombinant; tags: N-terminal GST; dsDNA, one strand shown
T6 sequence: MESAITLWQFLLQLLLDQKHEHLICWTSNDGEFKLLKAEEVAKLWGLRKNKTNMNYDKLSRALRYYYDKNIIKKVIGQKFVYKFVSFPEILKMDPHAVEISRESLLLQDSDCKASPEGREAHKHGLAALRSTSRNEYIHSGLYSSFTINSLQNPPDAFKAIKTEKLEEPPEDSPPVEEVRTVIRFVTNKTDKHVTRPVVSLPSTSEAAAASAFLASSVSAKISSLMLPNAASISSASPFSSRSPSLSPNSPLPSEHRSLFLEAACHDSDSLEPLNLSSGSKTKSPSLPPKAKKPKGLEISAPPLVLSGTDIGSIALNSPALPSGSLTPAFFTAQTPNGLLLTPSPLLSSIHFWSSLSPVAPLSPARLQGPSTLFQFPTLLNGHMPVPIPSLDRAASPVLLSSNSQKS
How it was run: as §1

FEV = biological target: T7, FEV (Homo sapiens, UniProt Q99581 1-238); details: protein: recombinant; tags: N-terminal GST; dsDNA, one strand shown
T7 sequence: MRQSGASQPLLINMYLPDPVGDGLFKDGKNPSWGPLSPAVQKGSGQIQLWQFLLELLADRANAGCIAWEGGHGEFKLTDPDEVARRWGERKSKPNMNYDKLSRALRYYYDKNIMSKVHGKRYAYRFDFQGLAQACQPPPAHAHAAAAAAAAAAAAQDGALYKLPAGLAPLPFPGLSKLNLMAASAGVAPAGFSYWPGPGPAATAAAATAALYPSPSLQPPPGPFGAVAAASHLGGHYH
How it was run: as §1

ETV5 = ETV5 (Homo sapiens, UniProt P41161 1-510); details: protein: recombinant; tags: N-terminal GST; dsDNA, one strand shown
How it was run: as §1

HSF1 = HSF1 (Homo sapiens, UniProt Q00613 1-529); details: protein: recombinant; tags: N-terminal GST; chain copies: 3; dsDNA, one strand shown
How it was run: as §1

SPIC = biological target: T8, SPIC (Homo sapiens, UniProt Q8N5J4 1-248); details: protein: recombinant; tags: N-terminal GST; dsDNA, one strand shown
T8 sequence: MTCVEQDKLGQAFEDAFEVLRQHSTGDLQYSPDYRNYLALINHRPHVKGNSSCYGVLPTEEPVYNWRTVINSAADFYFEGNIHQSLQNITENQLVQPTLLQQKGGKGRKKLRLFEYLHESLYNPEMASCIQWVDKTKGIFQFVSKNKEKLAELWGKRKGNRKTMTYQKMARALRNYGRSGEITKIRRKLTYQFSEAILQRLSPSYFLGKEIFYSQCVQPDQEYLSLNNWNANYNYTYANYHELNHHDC
How it was run: as §1

ELF4 = ELF4 (Homo sapiens, UniProt Q99607 1-663); details: protein: recombinant; tags: N-terminal GST; dsDNA, one strand shown
How it was run: as §1

ELK4 = biological target: T9, ELK4 (Homo sapiens, UniProt P28324-2 1-405); details: protein: recombinant; tags: N-terminal GST; dsDNA, one strand shown
T9 sequence: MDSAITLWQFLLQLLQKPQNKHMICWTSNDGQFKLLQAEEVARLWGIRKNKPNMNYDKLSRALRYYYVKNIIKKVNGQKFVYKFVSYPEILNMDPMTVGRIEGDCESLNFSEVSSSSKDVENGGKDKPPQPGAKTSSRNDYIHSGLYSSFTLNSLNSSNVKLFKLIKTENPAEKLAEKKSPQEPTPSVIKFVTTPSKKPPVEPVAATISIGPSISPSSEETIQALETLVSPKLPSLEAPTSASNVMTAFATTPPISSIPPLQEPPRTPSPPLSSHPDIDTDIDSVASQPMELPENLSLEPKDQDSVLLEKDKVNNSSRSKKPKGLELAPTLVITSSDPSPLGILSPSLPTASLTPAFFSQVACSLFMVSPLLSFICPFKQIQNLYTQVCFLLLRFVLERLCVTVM
How it was run: as §1

ELF3 = biological target: T10, ELF3 (Homo sapiens, UniProt P78545 1-371); details: protein: recombinant; tags: N-terminal GST; dsDNA, one strand shown
T10 sequence: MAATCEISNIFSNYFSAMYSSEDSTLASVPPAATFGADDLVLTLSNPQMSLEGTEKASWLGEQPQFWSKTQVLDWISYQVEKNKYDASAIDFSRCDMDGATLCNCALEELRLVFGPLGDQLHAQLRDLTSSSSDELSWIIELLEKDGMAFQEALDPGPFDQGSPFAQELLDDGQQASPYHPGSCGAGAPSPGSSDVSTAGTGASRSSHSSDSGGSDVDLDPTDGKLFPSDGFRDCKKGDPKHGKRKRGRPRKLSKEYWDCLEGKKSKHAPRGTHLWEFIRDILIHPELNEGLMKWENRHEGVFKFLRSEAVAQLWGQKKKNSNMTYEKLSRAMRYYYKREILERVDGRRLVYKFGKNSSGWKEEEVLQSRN
How it was run: as §1

CRX = CRX (Homo sapiens, UniProt O43186 1-299); details: protein: recombinant; tags: N-terminal GST; dsDNA, one strand shown
How it was run: as §1

ETV1 = ETV1 (Homo sapiens, UniProt P50549 1-477); details: protein: recombinant; tags: N-terminal GST; dsDNA, one strand shown
How it was run: as §1

ETV1, sequence (P50549 whole entry): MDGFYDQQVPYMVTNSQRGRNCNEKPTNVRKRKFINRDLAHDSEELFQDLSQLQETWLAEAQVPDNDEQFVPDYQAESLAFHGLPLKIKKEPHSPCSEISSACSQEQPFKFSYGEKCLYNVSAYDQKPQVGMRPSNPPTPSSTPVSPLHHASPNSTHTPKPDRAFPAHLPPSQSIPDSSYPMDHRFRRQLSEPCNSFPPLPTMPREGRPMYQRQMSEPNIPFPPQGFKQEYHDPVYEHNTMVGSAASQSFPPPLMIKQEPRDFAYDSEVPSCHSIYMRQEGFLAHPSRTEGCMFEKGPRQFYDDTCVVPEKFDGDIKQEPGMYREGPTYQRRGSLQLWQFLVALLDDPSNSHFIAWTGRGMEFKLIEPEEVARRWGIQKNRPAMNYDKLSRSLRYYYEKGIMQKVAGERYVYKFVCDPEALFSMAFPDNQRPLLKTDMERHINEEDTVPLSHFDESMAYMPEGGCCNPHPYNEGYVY
ELF4, sequence (Q99607 whole entry): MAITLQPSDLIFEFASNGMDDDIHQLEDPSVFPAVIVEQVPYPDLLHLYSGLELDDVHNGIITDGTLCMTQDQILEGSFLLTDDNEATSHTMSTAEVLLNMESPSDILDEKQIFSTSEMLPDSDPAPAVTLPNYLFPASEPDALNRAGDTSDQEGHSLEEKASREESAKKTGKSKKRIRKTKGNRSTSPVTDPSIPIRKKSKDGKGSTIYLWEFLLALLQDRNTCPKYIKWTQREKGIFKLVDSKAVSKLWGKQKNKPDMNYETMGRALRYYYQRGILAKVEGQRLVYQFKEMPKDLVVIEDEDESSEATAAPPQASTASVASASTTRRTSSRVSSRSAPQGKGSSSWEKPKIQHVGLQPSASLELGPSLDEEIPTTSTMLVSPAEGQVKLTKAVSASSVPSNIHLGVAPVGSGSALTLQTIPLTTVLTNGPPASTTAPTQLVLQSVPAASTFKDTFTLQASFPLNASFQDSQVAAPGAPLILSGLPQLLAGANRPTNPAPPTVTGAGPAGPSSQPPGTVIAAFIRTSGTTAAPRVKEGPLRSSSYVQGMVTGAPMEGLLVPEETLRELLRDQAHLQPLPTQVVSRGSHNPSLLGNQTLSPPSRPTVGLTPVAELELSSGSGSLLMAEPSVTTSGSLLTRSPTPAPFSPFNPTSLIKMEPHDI
CRX, sequence (O43186 whole entry): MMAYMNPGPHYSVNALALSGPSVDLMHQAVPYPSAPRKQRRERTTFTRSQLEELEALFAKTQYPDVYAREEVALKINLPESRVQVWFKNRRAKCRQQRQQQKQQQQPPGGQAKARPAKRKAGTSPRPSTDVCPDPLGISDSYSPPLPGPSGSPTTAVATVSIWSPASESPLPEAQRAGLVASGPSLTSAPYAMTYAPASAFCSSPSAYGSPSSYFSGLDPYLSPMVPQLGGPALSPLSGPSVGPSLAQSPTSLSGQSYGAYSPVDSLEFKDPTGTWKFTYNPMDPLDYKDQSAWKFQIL
HSF1, sequence (Q00613 whole entry): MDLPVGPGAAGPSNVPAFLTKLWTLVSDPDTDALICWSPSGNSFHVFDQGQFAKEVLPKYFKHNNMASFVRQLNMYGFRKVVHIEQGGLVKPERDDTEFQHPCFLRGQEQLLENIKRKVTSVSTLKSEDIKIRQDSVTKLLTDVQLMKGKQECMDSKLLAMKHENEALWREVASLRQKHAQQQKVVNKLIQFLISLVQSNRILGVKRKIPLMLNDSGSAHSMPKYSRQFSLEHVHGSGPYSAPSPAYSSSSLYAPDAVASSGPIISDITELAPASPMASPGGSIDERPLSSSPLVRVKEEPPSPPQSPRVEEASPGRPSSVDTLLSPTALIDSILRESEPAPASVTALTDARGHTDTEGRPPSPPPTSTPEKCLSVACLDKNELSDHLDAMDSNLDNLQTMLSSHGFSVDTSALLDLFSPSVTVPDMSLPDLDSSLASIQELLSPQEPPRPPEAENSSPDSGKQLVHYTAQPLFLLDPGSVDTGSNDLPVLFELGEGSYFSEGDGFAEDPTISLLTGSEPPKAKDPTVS
ETV5, sequence (P41161 whole entry): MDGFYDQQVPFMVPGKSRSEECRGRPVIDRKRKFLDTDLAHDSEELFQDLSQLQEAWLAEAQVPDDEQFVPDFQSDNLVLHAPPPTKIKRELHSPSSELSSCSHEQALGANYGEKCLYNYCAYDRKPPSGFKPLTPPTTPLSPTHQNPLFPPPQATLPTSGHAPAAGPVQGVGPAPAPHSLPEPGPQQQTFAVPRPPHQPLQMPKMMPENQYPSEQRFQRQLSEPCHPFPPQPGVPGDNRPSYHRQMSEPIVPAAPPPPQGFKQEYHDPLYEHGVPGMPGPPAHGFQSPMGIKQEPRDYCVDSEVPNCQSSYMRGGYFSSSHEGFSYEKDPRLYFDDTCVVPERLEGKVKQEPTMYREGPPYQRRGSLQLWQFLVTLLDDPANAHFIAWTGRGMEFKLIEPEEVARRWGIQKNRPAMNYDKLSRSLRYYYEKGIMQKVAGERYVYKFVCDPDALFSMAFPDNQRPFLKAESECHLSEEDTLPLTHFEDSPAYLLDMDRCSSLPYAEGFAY
SPIB, sequence (Q01892 whole entry): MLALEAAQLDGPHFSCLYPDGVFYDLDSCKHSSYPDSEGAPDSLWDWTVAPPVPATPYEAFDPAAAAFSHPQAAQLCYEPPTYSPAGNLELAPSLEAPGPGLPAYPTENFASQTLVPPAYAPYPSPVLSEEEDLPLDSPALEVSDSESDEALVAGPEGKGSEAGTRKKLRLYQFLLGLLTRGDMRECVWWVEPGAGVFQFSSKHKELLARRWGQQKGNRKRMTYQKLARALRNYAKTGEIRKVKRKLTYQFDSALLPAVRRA
ELF1, sequence (P32519 whole entry): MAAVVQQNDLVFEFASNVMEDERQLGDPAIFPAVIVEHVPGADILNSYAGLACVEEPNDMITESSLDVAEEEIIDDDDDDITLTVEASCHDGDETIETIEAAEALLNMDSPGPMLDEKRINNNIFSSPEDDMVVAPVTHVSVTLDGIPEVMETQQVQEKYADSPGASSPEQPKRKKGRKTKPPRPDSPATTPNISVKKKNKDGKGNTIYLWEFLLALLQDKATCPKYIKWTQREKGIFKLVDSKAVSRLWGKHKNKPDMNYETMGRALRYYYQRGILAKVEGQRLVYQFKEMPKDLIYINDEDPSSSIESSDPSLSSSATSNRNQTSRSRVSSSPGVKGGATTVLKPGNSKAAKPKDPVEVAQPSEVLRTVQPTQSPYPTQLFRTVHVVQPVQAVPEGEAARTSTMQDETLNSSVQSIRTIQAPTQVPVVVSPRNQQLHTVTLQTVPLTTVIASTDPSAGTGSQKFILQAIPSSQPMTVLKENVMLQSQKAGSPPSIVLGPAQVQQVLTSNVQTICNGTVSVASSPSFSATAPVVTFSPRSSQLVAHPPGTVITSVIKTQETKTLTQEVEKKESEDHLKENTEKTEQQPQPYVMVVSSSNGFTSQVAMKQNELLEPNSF

Sequence | binding signal (FLI1) | binding signal (ELK1) | binding signal (GABPA) | binding signal (ERG) | binding signal (ELF1) | binding signal (EHF) | binding signal (SPI1) | binding signal (SPIB) | binding signal (ELK3) | binding signal (FEV) | binding signal (ETV5) | binding signal (HSF1) | binding signal (SPIC) | binding signal (ELF4) | binding signal (ELK4) | binding signal (ELF3) | binding signal (CRX) | binding signal (ETV1)
TCCCGA | 1.39 fold enrichment (6-mer frequency, TF over GST control) | 1.23 fold enrichment (6-mer frequency, TF over GST control) | 1.47 fold enrichment (6-mer frequency, TF over GST control) | 1.27 fold enrichment (6-mer frequency, TF over GST control) | 1.31 fold enrichment (6-mer frequency, TF over GST control) | 1.36 fold enrichment (6-mer frequency, TF over GST control) | 1.37 fold enrichment (6-mer frequency, TF over GST control) | 1.41 fold enrichment (6-mer frequency, TF over GST control) | 1.35 fold enrichment (6-mer frequency, TF over GST control) | 1.31 fold enrichment (6-mer frequency, TF over GST control) | 1.37 fold enrichment (6-mer frequency, TF over GST control) | 2.34 fold enrichment (6-mer frequency, TF over GST control) | 1.36 fold enrichment (6-mer frequency, TF over GST control) | 1.25 fold enrichment (6-mer frequency, TF over GST control) | 1.42 fold enrichment (6-mer frequency, TF over GST control) | 1.26 fold enrichment (6-mer frequency, TF over GST control) | 1.59 fold enrichment (6-mer frequency, TF over GST control) | 1.29 fold enrichment (6-mer frequency, TF over GST control)
ACTAAG | 1.04 fold enrichment (6-mer frequency, TF over GST control) | 1.08 fold enrichment (6-mer frequency, TF over GST control) | 1.11 fold enrichment (6-mer frequency, TF over GST control) | 1.02 fold enrichment (6-mer frequency, TF over GST control) | 1.04 fold enrichment (6-mer frequency, TF over GST control) | 1.15 fold enrichment (6-mer frequency, TF over GST control) | 1.12 fold enrichment (6-mer frequency, TF over GST control) | 1.14 fold enrichment (6-mer frequency, TF over GST control) | 1.07 fold enrichment (6-mer frequency, TF over GST control) | 1.02 fold enrichment (6-mer frequency, TF over GST control) | 1.04 fold enrichment (6-mer frequency, TF over GST control) | 1.32 fold enrichment (6-mer frequency, TF over GST control) | 1.19 fold enrichment (6-mer frequency, TF over GST control) | 1.1 fold enrichment (6-mer frequency, TF over GST control) | 1.02 fold enrichment (6-mer frequency, TF over GST control) | 1.11 fold enrichment (6-mer frequency, TF over GST control) | 1.76 fold enrichment (6-mer frequency, TF over GST control) | 1.15 fold enrichment (6-mer frequency, TF over GST control)
